Among the test systems are NCI-H23 lung; NCI-H226 lung; NCI-H322M lung; HOP-62 NSCLC; NCI-H460 lung; HOP-92 NSCLC; NCI-H522 lung; A549/ATCC NSCLC; 786-0 renal; COLO 205 colon.
What all share (test): NCI-60 one-dose screen, 48 h (100 = growth as untreated, 0 = no growth, -100 = all killed)
Holding throughout (settings): 10 µM unless noted

Among the data in PubChem BioAssay (NCI) are growth values, retold here.

Molecules are shown by their SMILES. This is part of a sample that, as a whole, favours compounds with a hit. Of some 83,000 tested, about 20% had one in any assay.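 Assay: single dose, 48 h. Readout: percent growth (0 = no net growth; negative = cell death). Active: <10.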 A number with no mark means an inactive call. Active and inactive are the calls of the source.

As for `c1cc2c(c3c1CCNC3)OCO2`, the growth with NCI-H23 lung was 94.8%; in the test with NCI-H226 lung, 103%; in the test with NCI-H322M lung, 102%; in the test on HOP-62 NSCLC, 96.6%; in the test with NCI-H460 lung, 114%; in the test on HOP-92 NSCLC, 120%. In addition, the growth is 75.6% in the test on NCI-H522 lung, 66% with A549/ATCC NSCLC, 96.2% in the test with 786-0 renal and 112% in the test on COLO 205 colon.

In the case of `CCN(CCO)C(Cc1ccccc1)c1ccccc1` (stereo not given), the growth in the test with NCI-H23 lung is 93.1%; in the test on NCI-H226 lung, 101%; with NCI-H322M lung, 106%; in the test with HOP-62 NSCLC it was 96.5%; in the test with NCI-H460 lung, 104%; with HOP-92 NSCLC, 100%. Moreover, the growth in the test with NCI-H522 lung was 87.9%; in the test with A549/ATCC NSCLC, 103%; in the test on 786-0 renal, 105%; in the test with COLO 205 colon it was 102%.

Turning to `CC(=O)Nc1nc2c(s1)CC[C@@]1(C)C2=CC[C@H]2[C@@H]3CC[C@H](O)[C@@]3(C)CC[C@@H]21`, the growth is 73.3% in the test on NCI-H23 lung; 89.9% in the test with NCI-H226 lung; 79.8% in the test on NCI-H322M lung; 67.1% in the test on HOP-62 NSCLC; 27.3% in the test with NCI-H460 lung; 84.7% with HOP-92 NSCLC. Moreover, the growth in the test with NCI-H522 lung is 51.6%; in the test on A549/ATCC NSCLC, 56%; with 786-0 renal it was 35.7%; with COLO 205 colon, 72.2%.

For the molecule `CCOP(=O)(NC[C@H]1O[C@](O)(CO)[C@@H](O)[C@@H]1O)OCC`, the growth in the test on NCI-H23 lung was 97.4%; in the test on NCI-H226 lung, 75.9%; in the test on NCI-H322M lung, 112%; in the test on HOP-62 NSCLC it was 91%; with NCI-H460 lung, 105%; in the test with HOP-92 NSCLC it was 93.1%. Further, the growth in the test on NCI-H522 lung was 88.3%; in the test on A549/ATCC NSCLC, 96.6%; in the test on 786-0 renal it was 99.8%; in the test with COLO 205 colon it was 102%.

Turning to `Cc1ccc2c(C(C[N+](=O)[O-])c3cccs3)c(-c3ccccc3)[nH]c2c1` (stereo not given), the growth with NCI-H23 lung is 38.4%; in the test on NCI-H226 lung, 46.4%; in the test with NCI-H322M lung, 54.7%; in the test on HOP-62 NSCLC, 26.2%; in the test with NCI-H460 lung it was 11.3%; in the test with HOP-92 NSCLC it was 25.5%. The growth in the test with NCI-H522 lung was -3.71% (active); in the test on A549/ATCC NSCLC, 28.8%; in the test on 786-0 renal it was 38.6%; in the test on COLO 205 colon, 6.75% (active).

As to `COc1ccc2c(c1)c(C1(O)CC(CSC#N)OC1=O)cn2C(=O)c1ccc(Cl)cc1` (stereo not given), the growth was 89.3% in the test with NCI-H23 lung; 94.8% in the test with NCI-H226 lung; 73.5% in the test with NCI-H322M lung; 104% with HOP-62 NSCLC; 104% with NCI-H460 lung; 109% with HOP-92 NSCLC. The growth with NCI-H522 lung was 95.9%; with A549/ATCC NSCLC it was 98.6%; in the test on 786-0 renal, 102%; with COLO 205 colon it was 127%.

On to `C[C@]12CCc3sc(-c4cccc(F)c4)nc3C1=CC[C@@H]1[C@@H]2CC[C@]2(C)C(=O)CC[C@@H]12`, for which the growth with NCI-H23 lung was 62.7%; in the test on NCI-H226 lung it was 65.8%; in the test on NCI-H322M lung, 69.3%; in the test with HOP-62 NSCLC, 50.5%; with NCI-H460 lung, 53.9%; with HOP-92 NSCLC, 74.3%. For the same molecule, the growth in the test on NCI-H522 lung was -36.5% (active); in the test on A549/ATCC NSCLC it was 55%; in the test on 786-0 renal it was -10.1% (active); with COLO 205 colon, 44.5%.

Consider `Nc1nnnc2nc[nH]c12`, for which the growth with NCI-H23 lung is 31%; in the test on NCI-H226 lung, -54.1% (active); in the test on NCI-H322M lung, 28.1%; in the test on HOP-62 NSCLC, -11.4% (active); in the test on NCI-H460 lung it was 20.6%; in the test with HOP-92 NSCLC, 1.91% (active). Moreover, the growth is 14.6% in the test on NCI-H522 lung, 34.4% with A549/ATCC NSCLC, 0.102% (active) in the test with 786-0 renal and 6.07% (active) with COLO 205 colon.

Regarding `CC(C)=CCC[C@H](C(=O)O)[C@@H]1CC[C@]2(C)C3=C(CC[C@@]12C)[C@@]1(C)CC[C@H](O)C(C)(C)[C@@H]1CC3`, the growth is 106% in the test on NCI-H23 lung; 109% in the test on NCI-H226 lung; 84.2% in the test on NCI-H322M lung; 97.3% in the test with HOP-62 NSCLC; 109% in the test with NCI-H460 lung; 101% in the test with HOP-92 NSCLC. Besides, the growth with NCI-H522 lung was 60.8%; in the test on A549/ATCC NSCLC, 81.8%; in the test on 786-0 renal it was 92%; in the test on COLO 205 colon, 120%.

Consider `Cn1cc(-c2csc(-c3cn(CCCCN4CCCCC4)c4ccc(F)cc34)n2)c2cccnc21`, for which the growth in the test with NCI-H23 lung is 79.8%; in the test with NCI-H226 lung, 74.6%; in the test on NCI-H322M lung, 81.5%; in the test on HOP-62 NSCLC, 88.8%; with NCI-H460 lung, 89.3%; in the test with HOP-92 NSCLC, 51.7%. In addition, the growth was 86.2% with NCI-H522 lung, 92.6% with A549/ATCC NSCLC, -62% (active) with 786-0 renal and 96.7% with COLO 205 colon.

As to `C1CCC2(CC1)OOCNCOO2`, the growth in the test on NCI-H23 lung was 98.2%; in the test with NCI-H226 lung, 107%; in the test on NCI-H322M lung it was 97.4%; with HOP-62 NSCLC it was 103%; with NCI-H460 lung, 108%; in the test with HOP-92 NSCLC, 122%. Moreover, the growth was 89.7% in the test on NCI-H522 lung, 102% in the test on A549/ATCC NSCLC, 105% with 786-0 renal and 115% in the test with COLO 205 colon.
